Compound activity deposited in PubChem BioAssay by National Center for Advancing Translational Sciences (NCATS).
This is a sample that favours compounds with a hit; in the whole collection about 18% have one here.
TDP1 block: TDP1 (human) enzyme inhibition. 350,000 tested, 0.28% active. recombinant TDP1, AlphaScreen DNA substrate cleavage. Potency, µM (series often up to 130 µM), for inactives: at the top dose activity change, negative = inhibition, hits mostly inhibitors. Q9NUW8; further: potency means the concentration at half of the fitted maximal effect; nearly all actives have a fitted effect of over 40% in size
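Tdp1 1 nM final; 15 min RT w/ cpd; substrate 15 nM, 5 min; beads 10 ug/ml, 10 min; AlphaScreen read. Neg ctrl: no enzyme.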
DT40 TDP1 no CPT: qHTS for Inhibitors of human tyrosyl-DNA phosphodiesterase 1 (TDP1): qHTS in cells in absence of CPT | AID 686978, 2013 | Potency, µM (titrated, usually from 46.2 µM), for the others: at the highest dose activity change, negative = growth inhibition, most hits filed as inhibitors | 420,000 tested, 15% active | DT40 Tdp1-/- hTDP1 cells, no CPT, ATP luminescence, 48 h; further: potency means the concentration at half of the fitted maximal effect; nearly all actives have a fitted effect of over 55% in size
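Growth kinetics read by CellTiter-Glo luminescence after ≥48 hr at 37 °C. Cells: DT40 Tdp1-/- stably carrying human TDP1, 400 per well, compound exposure in the absence of CPT (DMSO vehicle).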
CtBP-E1A blk: blocks the CtBP interaction with E1A; AlphaScreen GST-E1A/His-CtBP binding, 1536-well; active compounds read low; activity change, % (concentration not given with the values); 340,000 tested, 0.49% active; in the data active means activity change below about -65%; inconclusive means mostly about -30% to -63%
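Steps: dispense buffer (Tris pH 8.0, NaCl 300 mM, TCEP 1 mM, BSA, Tween 20); add 5X protein mix (GST-E1A, His-CtBP, 125 nM each); pin 23 nL compound; 2 h at 37 °C, dark; add 5X beads (50 ug/mL); 1 h; read.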
Six1-Eya2 inh: inhibitors of human Six1/Eya2 interaction | 360,000 tested, 0.56% active | Q15475+O00167 | activity change, % (concentration not given with the values) | AlphaScreen GST-Six1/His-Eya2 binding, biochemical; active compounds read low; in the data active means activity change below about -65%; inconclusive means mostly about -30% to -63%
Target sequence (O00167 whole entry, looked up): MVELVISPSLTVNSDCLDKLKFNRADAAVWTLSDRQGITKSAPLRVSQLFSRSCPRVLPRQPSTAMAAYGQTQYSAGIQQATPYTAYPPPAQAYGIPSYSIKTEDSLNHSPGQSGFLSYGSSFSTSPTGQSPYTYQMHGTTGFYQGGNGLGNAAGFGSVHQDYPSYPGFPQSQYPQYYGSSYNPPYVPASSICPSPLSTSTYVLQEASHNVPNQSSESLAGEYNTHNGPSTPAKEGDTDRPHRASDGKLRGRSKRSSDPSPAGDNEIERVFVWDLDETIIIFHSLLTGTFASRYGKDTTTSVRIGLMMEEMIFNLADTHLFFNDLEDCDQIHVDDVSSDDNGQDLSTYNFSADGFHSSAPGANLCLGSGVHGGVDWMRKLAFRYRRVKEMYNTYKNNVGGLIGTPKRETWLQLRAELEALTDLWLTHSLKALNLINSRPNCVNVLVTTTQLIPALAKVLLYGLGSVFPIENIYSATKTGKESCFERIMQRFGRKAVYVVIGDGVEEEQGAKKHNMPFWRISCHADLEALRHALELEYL
Target sequence (Q15475 whole entry, looked up): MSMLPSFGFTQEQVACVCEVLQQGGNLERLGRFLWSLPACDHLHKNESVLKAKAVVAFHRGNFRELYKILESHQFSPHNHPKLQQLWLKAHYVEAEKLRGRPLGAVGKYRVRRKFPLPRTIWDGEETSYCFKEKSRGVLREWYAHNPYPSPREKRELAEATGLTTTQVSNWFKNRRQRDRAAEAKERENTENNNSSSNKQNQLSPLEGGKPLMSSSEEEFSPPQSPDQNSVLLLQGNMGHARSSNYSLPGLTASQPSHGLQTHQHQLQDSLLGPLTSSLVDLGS
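Compounds are tested against tagged Six1 and Eya2 proteins bridged by glutathione donor and nickel acceptor beads; after a one-hour incubation at 37 °C without light, AlphaScreen emission is recorded.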
TDP1 cell CPT: DT40-hTDP1 cell growth loss with CPT; chicken DT40 Tdp1-/-;hTDP1 cells + 20 nM CPT, ATP luminescence, 48 h; Potency, µM (titrated, usually from 46.2 µM), inactives show top-dose activity change, negative = growth inhibition, actives largely listed as inhibitors; 420,000 tested, 12% active; further: potency means the concentration at half of the fitted maximal effect; nearly all actives have a fitted effect of over 55% in size
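Chicken DT40 Tdp1-/- cells complemented with human TDP1, 400 cells/well, exposed to compounds plus 20 nM camptothecin for at least 48 h at 37 C; viability read as ATP content by CellTiter-Glo luminescence.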
IL1B secr inh: inflammasome signaling inhibition, IL-1 beta readout | AID 743279 | activity change, % at 57.5 µM | 360,000 tested, 4.7% active | THP-1 LPS/ATP IL-1B secretion, AlphaLISA, 16 h; active compounds read low; in the data active means activity change below about -50%; inconclusive means mostly about -30% to -49%
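THP-1 cells pretreated 1 hr with compounds (up to 57.5 uM final), then stimulated with LPS (250 ng/mL final) plus ATP (1.25 mM final); secreted IL-1B measured by AlphaLISA after 16 hr, decreased signal indicating inhibition.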
* marks the source's active call; other numbers are inactive results; u = inconclusive; x = not tested or not shown. Unless noted, the call rests on the fitted dose curve; in most records, active means well fitted curve in the direction sought with a large enough effect; inconclusive means small, poorly fitted or top-dose-only effect, or another doubt; inactive means no such curve, though single readings can be large; an effect the other way counts as inactive or inconclusive. On the % scale 0 is the no-effect control and ±100 the full control effect.

SMILES	TDP1 block	DT40 TDP1 no CPT	CtBP-E1A blk	Six1-Eya2 inh	TDP1 cell CPT	IL1B secr inh
COCCCN1CN(S(=O)(=O)c2cccs2)c2nc3ccccc3nc21	7%	-22%	1	9	11%	-6
CCNc1ccccc(-c2ccc3ccccc3n2)c1=O	3%	-20%	-15	-10	-22%	18
Cc1ccc(C(=O)NCC(=O)OCC(=O)c2c(N)n(C)c(=O)n(C)c2=O)cc1C	-2%	12%	-3	-6	0%	25
COc1cc(NC(=O)c2cccnc2)ccc1NC(=O)c1ccccc1Cl	8%	u	-1	-2	5%	-66*
COc1ccc(-c2cn3c(n2)sc2cc(C(=O)NC4CCCc5ccccc54)ccc23)cc1 (configuration not stated)	4%	5.8µM*	x	x	8.2µM*	x
CC(=O)N[C@@H](Cc1c[nH]c2ccccc12)C(=O)NCc1ccccc1	9%	-24%	-4	-4	0%	22
CCCN1CCC(=O)N(CCSc2ccc(OC)cc2)CC1	9%	5.8µM*	31	25	5.8µM*	32
CSc1ncccc1C(=O)Nc1cccc(S(=O)(=O)N2CCCCCC2)c1	-2%	29µM*	x	-6	u	-23
CCCCCOC(=O)Cn1c(N2CCOCC2)nc2c1c(=O)[nH]c(=O)n2C	5%	-16%	4	1	-19%	-1
CCOc1ccc(NC(=O)C2CCN(C(=O)N3CC(C)Oc4ccc(Cl)cc43)CC2)cc1 (configuration not stated)	5%	15µM*	x	x	23µM*	x
COC(=O)c1ccccc1NC(=S)N(Cc1ccc2c(c1)OCO2)Cc1cc2cc(OC)ccc2[nH]c1=O	0%	16µM*	-7	-17	9.2µM*	0
CCn1c(=O)c2cc(C(=O)NCc3cccs3)sc2c2ccccc21	x	u	-3	2	3%	-14
CCN(CC)C(=O)C1=C(C)N(CCCOC)C(=O)C(CC(=O)NC2CCCC2)C1 (configuration not stated)	x	2%	4	0	4%	7
CCCc1ccc2oc(C(=O)N3CCC(N4CCCC(O)C4)CC3)c(C)c2c1 (configuration not stated)	5%	u	-3	-2	u	-30
COCCN1C[C@@H](CO)O[C@@H](n2cnc3c(NC4CC4)ncnc32)C1	x	2%	0	13	-14%	u
CC(=O)c1ccc(NC(=O)C2CCCN(S(=O)(=O)c3cccc4nonc34)C2)cc1 (configuration not stated)	10%	-6%	-19	-10	-14%	-7
COc1ccc(C2NC(=O)NC(C)=C2C(=O)Nc2cc(C)ccc2C)cc1OC (configuration not stated)	4%	-18%	2	-1	3%	2
CCc1ccc(S(=O)(=O)/N=C2\C=C(Nc3ccc(O)cc3)C(=O)c3ccccc32)cc1	13%	3.3µM*	-89*	-70*	4.1µM*	-103*
Cc1ccc(-c2cnc(C(O)c3ccc(Cl)c(Cl)c3)[nH]2)cc1 (configuration not stated)	x	15µM*	-12	-11	u	-4
COc1ccc(C(=O)CN2CC(C)SC2=Nc2ccc(Cl)cc2)cc1 (configuration not stated)	5%	23µM*	0	-2	u	-5
COCCN1CCc2nc(SCC(=O)Nc3ccc(C)c(Cl)c3)[nH]c(=O)c2C1	11%	-29%	x	x	0%	x
CCN(C#N)c1nc(NC(C)C)nc(NC(C)(C)C)n1	-2%	-2%	4	9	8%	43
CCN1C=C(Cc2ccc(OC)cc2)C2=C(C1)C(c1ccc(OC)cc1)C(C#N)=C(N)O2 (configuration not stated)	12%	16µM*	-15	-29	u	-60*
C=CC(=O)Oc1ccc(N2Cc3ccccc3C2=O)cc1	x	4.6µM*	x	-13	3.7µM*	0
O=C(NN1C(=O)C2CC=C(Cl)CC2C1=O)c1ccncc1 (configuration not stated)	35µM*	10%	-2	u	5%	8
SMILES	TDP1 block	DT40 TDP1 no CPT	CtBP-E1A blk	Six1-Eya2 inh	TDP1 cell CPT	IL1B secr inh
O=C(Nc1ccccc1N1CCCC1)c1ccc(Cl)c(S(=O)(=O)N2CCOCC2)c1	x	u	-6	-6	-26%	-5
Nc1c(N(Cc2ccccc2)C(=O)COc2ccc([N+](=O)[O-])cc2)c(=O)[nH]c(=O)n1Cc1ccccc1	x	u	1	4	5.8µM*	42
CCCCn1c(SCC(=O)NCc2ccco2)nc2ccccc2c1=O	5%	-23%	0	-1	u	-9
O=[N+]([O-])c1c(NCCCO)cc(Sc2ccc(Cl)cc2)c2nonc12	-2%	1.5µM*	-4	0	1.3µM*	-106*
O=C(Nc1cccc(S(=O)(=O)N2CCCCC2)c1)c1ccc(OCC2CCCO2)cc1 (configuration not stated)	2%	16µM*	4	-5	21µM*	-15
Cc1ccc2c(c1)C(c1ccccc1)N(C(=O)c1ccc(Br)o1)CC(=O)N2 (configuration not stated)	8%	21µM*	6	-11	21µM*	-11
CCOC(=O)C1CCN(S(=O)(=O)CCNC(=O)c2ccccc2)CC1	x	-2%	7	-3	15%	u
Nc1ccccc1N=c1ssnc1Cl	4%	u	-17	-12	u	21
COc1ccc(C(NC(=O)/C=C/c2ccco2)c2ccc(OC)c(OC)c2)cc1OC	-3%	2%	-7	-9	-11%	0
COc1ccc(S(=O)(=O)N2CCN(CCOc3ccc(Br)cc3)CC2)cc1OC	1%	15µM*	x	-7	u	-21
O=C(NNC(=O)C1CC1c1ccccc1)c1ccccc1F (configuration not stated)	2%	17%	2	-1	1%	7
Nc1ccc(-c2nc3ccc(N)cc3s2)cc1	x	u	-6	-10	-12%	-80*
COc1ccc(Cn2c(=O)[nH]c3cc(C(=O)NC4CCN(Cc5ccccc5)CC4)ccc32)cc1	0%	u	-1	-1	u	u
CCCn1c(=O)c(C(=O)NCc2ccccc2)c(O)c2ccccc21	x	u	12	-1	u	74
O=C(NC1CC1)c1ccc(NC(=O)C2CCCCC2)cc1	x	-8%	3	0	5%	-12
COc1ccc(CNC(=O)CCc2c(C)nn(-c3ccc(N4CCCC4)nn3)c2C)c(OC)c1	7%	-12%	x	x	0%	x
CC(=O)c1cccc(NC(=O)N2CCCc3ccccc32)c1	7%	-9%	3	0	1%	14
CNC(=S)N1CCN(c2ccc(Cl)c(Cl)c2)CC1	5%	16µM*	-24	-19	23µM*	-58*
Cc1nc2c(C)cccc2cc1C(=O)N/N=C/c1ccc(N(C)C)cc1	6%	12µM*	-23	-21	5.8µM*	28
